# Reference: PubChem BioAssay
# “And” between values parts separate entries of the source, which are not always exact repeats. Identical values can stand only once. The source made the active and inactive calls.
# Key:
# [1] = system: Plasmodium falciparum Sir2 (PF13_0152, Sir2A); test: pfSir2 binders on small-molecule microarrays, primary screen, biochemical, small-molecule microarray, 635 nm fluorescence (AID 1098); details: small-molecule microarray binding, fluorescence 635 nm; higher = more signal;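 further: score merges spot fluorescence intensity with its signal-to-noise ratio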
# [2] = small-molecule microarray binders of probe aDKK1, primary screen, biochemical, biotinylated probe, 635/667 nm fluorescence (AID 1099); details: higher = more signal;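 further: score merges 667nm spot fluorescence with signal to noise across triplicate slides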
# [3] = small-molecule microarray binders of probe aCHRDL2, primary screen, biochemical, biotinylated probe, 635/667 nm fluorescence (AID 1100); details: higher = more signal
# [4] = splicing luciferase reporter signal modulators, primary screen, spliceosome inhibition project, cell-based, HEK293, splice +/- reporter (AID 1101); details: luminescence, 24 h, higher = more signal, called active from +8 up or from −8 down;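 further: HEK293 cells carrying a splicing-competent luciferase reporter gene; test concentration not given here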
# [5] = molecular target: Fibroblast growth factor 10 (Homo sapiens) (UniProt O15520); test: FGF10 binders on small-molecule microarrays, primary screen, biochemical, small-molecule microarray, 635 nm fluorescence (AID 1102); details: FGF10 binding, fluorescence 635 nm, higher = more signal
# Sequence of Fibroblast growth factor 10 (Homo sapiens) (O15520 whole entry, looked up): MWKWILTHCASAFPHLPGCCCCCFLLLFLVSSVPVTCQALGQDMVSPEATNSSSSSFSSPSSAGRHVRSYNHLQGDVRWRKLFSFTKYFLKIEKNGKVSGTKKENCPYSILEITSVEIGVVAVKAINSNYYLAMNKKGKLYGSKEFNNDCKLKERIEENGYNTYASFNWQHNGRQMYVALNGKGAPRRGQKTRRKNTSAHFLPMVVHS
# [6] = system: glycogen synthase kinase-3 (GSK3A per assay name; protocol says GSK3B); test: GSK3 binders on small-molecule microarrays, primary screen, biochemical, small-molecule microarray, 635 nm fluorescence, GSK3A (AID 1103); details: small-molecule microarray binding, fluorescence 635 nm; higher = more signal; further: the record names both GSK3A and GSK3B
# [7] = molecular target: Epidermal growth factor receptor (Homo sapiens) (UniProt P00533); test: EGFR binders on small-molecule microarrays, primary screen, biochemical, small-molecule microarray, 635 nm fluorescence (AID 1104); details: EGFR binding, higher = more signal;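 further: score merges 667 nm emission intensity with spot signal to noise over triplicate slides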
# Sequence of Epidermal growth factor receptor (Homo sapiens) (P00533 whole entry, looked up): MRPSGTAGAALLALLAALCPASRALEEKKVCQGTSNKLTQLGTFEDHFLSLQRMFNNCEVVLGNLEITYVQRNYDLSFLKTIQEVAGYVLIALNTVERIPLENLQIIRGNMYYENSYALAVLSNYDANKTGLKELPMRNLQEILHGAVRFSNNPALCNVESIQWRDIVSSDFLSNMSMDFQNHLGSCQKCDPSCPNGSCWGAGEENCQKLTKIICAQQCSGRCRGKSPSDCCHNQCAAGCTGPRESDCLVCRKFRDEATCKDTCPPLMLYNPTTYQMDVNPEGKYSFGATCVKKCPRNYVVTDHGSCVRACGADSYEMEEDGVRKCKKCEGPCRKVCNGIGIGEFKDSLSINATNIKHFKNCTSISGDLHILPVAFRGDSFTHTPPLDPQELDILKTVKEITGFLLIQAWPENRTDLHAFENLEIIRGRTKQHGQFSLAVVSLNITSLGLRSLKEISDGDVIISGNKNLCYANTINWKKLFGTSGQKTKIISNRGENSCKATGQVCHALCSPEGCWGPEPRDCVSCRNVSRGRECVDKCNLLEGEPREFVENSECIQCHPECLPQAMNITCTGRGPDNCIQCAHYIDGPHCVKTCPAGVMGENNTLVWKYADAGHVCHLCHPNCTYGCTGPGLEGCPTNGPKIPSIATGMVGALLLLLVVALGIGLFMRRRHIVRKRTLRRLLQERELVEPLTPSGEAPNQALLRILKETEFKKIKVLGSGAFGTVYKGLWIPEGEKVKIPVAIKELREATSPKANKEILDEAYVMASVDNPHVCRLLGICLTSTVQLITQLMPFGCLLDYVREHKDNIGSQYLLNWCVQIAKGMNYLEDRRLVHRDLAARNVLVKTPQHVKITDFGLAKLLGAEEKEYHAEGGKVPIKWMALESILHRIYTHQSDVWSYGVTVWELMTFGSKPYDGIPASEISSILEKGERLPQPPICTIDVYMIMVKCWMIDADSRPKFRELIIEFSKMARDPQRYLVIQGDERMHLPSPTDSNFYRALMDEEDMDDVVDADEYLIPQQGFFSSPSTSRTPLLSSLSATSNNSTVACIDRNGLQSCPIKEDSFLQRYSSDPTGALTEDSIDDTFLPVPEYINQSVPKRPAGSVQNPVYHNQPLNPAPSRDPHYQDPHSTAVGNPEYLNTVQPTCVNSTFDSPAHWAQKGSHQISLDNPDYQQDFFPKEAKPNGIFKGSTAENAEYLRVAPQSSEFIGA
# [8] = molecular target: Follistatin-related protein 3 (Homo sapiens) (UniProt O95633); test: FSTL3 binders on small-molecule microarrays, primary screen, biochemical, small-molecule microarray, 635 nm fluorescence (AID 1105); details: FSTL3 binding, higher = more signal;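 further: score merges emission near 667 nm and signal to noise per printed spot across three slides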
# Sequence of Follistatin-related protein 3 (Homo sapiens) (O95633 whole entry, looked up): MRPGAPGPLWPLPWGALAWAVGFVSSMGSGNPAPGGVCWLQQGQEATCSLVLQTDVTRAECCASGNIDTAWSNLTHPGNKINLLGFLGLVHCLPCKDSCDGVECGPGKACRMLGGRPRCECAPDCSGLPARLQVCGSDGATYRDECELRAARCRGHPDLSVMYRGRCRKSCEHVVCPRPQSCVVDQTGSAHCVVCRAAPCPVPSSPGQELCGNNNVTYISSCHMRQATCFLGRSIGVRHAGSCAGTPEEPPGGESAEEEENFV
# [9] = molecular target: Dickkopf-related protein 1 (Homo sapiens) (UniProt O94907); test: DKK1 binders on small-molecule microarrays, primary screen, biochemical, small-molecule microarray, 635 nm fluorescence scan (AID 1106); details: DKK1 binding, higher = more signal;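 further: score merges emission near 667 nm with signal to noise over three replicate slides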
# Sequence of Dickkopf-related protein 1 (Homo sapiens) (O94907 whole entry, looked up): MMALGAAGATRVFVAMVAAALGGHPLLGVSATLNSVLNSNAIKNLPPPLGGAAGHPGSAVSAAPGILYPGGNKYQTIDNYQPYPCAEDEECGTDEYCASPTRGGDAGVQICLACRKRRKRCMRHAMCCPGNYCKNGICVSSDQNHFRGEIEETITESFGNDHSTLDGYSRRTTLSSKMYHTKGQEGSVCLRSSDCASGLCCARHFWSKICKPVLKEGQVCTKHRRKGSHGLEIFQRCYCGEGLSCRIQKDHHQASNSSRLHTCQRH
# [10] = system: Inhibin beta A chain (activin A); test: INHBA (activin A) binders on microarrays, primary screen, biochemical, small-molecule microarray, 635 nm fluorescence scan (AID 1107); details: small-molecule microarray binding, higher = more signal;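 further: mouse activin A protein probed at 4.33 µg/mL on printed slides; score merges bound-protein fluorescence near 667 nm with spot signal-to-noise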
# [11] = system: Human papillomavirus type 1a protein E7 (residues 44-93); test: HPV1a E7 fragment binders on microarrays, primary screen, biochemical, small-molecule microarray, residues 44-93, 635 nm fluorescence (AID 1108); details: small-molecule microarray binding, fluorescence 635 nm; higher = more signal;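 further: E7 fragment applied at 1 µg/mL in TBST for 1 h at 4 C; score combines spot fluorescence with its signal to noise ratio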
# [12] = modulators of HCV replicon luciferase signal, primary screen, HCV replication inhibitor project, Huh7 cells, luciferase reporter (AID 1109); details: 48 h, higher = more signal;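 further: huh7 hepatoma cells harbouring a luciferase neomycin HCV replicon reporter; luciferase luminescence as measure of HCV replicon replication; test concentration not given here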
# [13] = molecular target: Left-right determination factor 2 (Homo sapiens) (UniProt O00292); test: LEFTY2 binders on small-molecule microarrays, primary screen, biochemical, small-molecule microarray, 635 nm fluorescence scan (AID 1110); details: LEFTY2 binding, higher = more signal
# Sequence of Left-right determination factor 2 (Homo sapiens) (O00292 whole entry, looked up): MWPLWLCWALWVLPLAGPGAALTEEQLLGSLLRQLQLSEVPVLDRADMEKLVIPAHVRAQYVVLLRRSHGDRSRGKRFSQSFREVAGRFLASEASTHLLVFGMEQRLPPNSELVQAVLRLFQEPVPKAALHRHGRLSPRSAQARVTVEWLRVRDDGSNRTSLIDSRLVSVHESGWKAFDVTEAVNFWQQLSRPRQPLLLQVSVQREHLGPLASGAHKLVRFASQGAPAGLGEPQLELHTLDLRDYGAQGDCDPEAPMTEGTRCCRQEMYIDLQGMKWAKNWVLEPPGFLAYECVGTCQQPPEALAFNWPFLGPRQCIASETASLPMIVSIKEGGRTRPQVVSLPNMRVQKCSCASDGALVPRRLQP
# [14] = molecular target: Calmodulin-1 (Homo sapiens) (UniProt P0DP23); test: CALM1 binders on microarrays, EGTA buffer, profiling panel, biochemical, small-molecule microarray, Cy5-labelled CALM1 (AID 1111); details: Cy5-CALM1 binding fluorescence, higher = more signal;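 further: labelled calmodulin applied in Tris saline Tween buffer holding calcium plus EGTA and DTT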
# [15] = molecular target: Calmodulin-1 (Homo sapiens) (UniProt P0DP23); test: calcium-bound CALM1 binders on microarrays, profiling panel, artefact control for SMM control-protein annotation, biochemical, small-molecule microarray, Cy5-labelled CALM1, plus calcium (AID 1112); details: Cy5-CALM1 binding fluorescence, higher = more signal;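 further: score merges spot fluorescence with signal to noise from triplicate slides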
# [16] = small-molecule microarray binders of probe aWnt5a, primary screen, biochemical, biotinylated probe, 635/667 nm fluorescence (AID 1113); details: higher = more signal;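 further: score merges 667 nm fluorescence intensity with signal-to-noise per printed feature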
# [17] = small-molecule microarray binders of probe aShh, primary screen, biochemical, biotinylated probe, 635/667 nm fluorescence (AID 1114); details: higher = more signal;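 further: probe is biotin-labelled aShh protein from a stem cell growth factor screen; measures binding of labelled protein to compounds printed on the slide; score merges feature fluorescence at 667 nm with signal-to-noise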
# [18] = small-molecule microarray binders of probe aNog, primary screen, biochemical, biotinylated probe, 635/667 nm fluorescence (AID 1115); details: higher = more signal;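 further: probe is biotinylated aNog protein used at 0.15 µg/mL for 1 h at 4 C; z-score combines 667 nm fluorescence of each spot with its signal to noise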
# [19] = molecular target: Torsin-1A-interacting protein 1 (Homo sapiens) (UniProt Q5JTV8); test: LAP1 binders from COS7 cell lysate, primary screen, small-molecule microarray, 635/667 nm fluorescence (AID 1116); details: COS7-hLAP1 lysate binding, 635 nm fluorescence, higher = more signal
# Sequence of Torsin-1A-interacting protein 1 (Homo sapiens) (Q5JTV8 whole entry, looked up): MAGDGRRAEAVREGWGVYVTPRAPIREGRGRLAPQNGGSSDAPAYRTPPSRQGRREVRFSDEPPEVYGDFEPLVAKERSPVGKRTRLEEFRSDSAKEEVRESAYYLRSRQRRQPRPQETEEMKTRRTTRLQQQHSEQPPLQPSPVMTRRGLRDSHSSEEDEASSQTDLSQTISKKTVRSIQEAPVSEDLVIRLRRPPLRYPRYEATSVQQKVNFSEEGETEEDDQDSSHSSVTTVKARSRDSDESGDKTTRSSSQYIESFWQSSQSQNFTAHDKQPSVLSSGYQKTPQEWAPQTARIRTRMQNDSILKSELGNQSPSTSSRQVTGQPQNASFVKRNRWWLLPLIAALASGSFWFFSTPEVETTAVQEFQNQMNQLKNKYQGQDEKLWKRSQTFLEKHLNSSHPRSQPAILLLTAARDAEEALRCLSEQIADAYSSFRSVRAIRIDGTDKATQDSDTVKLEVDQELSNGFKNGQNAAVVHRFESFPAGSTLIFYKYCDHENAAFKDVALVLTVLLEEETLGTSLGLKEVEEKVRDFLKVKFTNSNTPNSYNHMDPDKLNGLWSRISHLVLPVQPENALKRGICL
# [20] = molecular target: Alpha-bungarotoxin (Bungarus multicinctus) (UniProt P60615); test: alpha-bungarotoxin binders on microarray, profiling panel, artefact control for SMM control protein annotation, biochemical, small-molecule microarray, Alexa647 label, 635/667 nm fluorescence (AID 1117); details: alpha-BTX-A647 binding fluorescence, higher = more signal
# Sequence of Alpha-bungarotoxin (Bungarus multicinctus) (P60615 whole entry, looked up): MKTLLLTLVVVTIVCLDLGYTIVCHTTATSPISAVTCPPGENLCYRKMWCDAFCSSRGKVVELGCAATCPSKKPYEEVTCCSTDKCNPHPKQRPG
Structure (SMILES),composite z-score [1],composite z-score [2],composite z-score [3],z-score [4],composite z-score [5],composite z-score [6],composite z-score [7],composite z-score [8],composite z-score [9],composite z-score [10],composite z-score [11],z-score [12],composite z-score [13],composite z-score [14],composite z-score [15],composite z-score [16],composite z-score [17],composite z-score [18],composite z-score [19],composite z-score [20]
C=C[C@H](C)[C@H](O)c1ccc(O)c2ccccc12,-0.826 and -0.608,-0.338 and -0.232,0.151 and -0.0669,-2.7 (inactive) and -1.54 (inactive),-1.16 and 0.187,-0.0928 and -0.78,-0.989 and 0.375,-0.433 and -0.63,-0.644 and -0.0107,0.794 and 0.956,-0.523 and -0.557,-1.28 and -0.876,-0.796 and -0.399,-1.09 and -1.04,-0.75 and -1.04,-0.244 and -0.12,-0.0769 and -0.138,-0.37 and -0.46,0.159 and -0.0387,0.594 and -0.204
COC(=O)C1=C2N(Cc3ccccc3)C(C)=C(C(=O)OC)[C@@H](c3ccccc3)N2C(=O)[C@](O)(C(=O)OC)C1,0.271 and 0.0802,-0.17 and -0.241,-0.684 and -0.512,-0.229 (inactive) and 0.213 (inactive),0.622 and 0.395,0.943 and 0.479,0.273 and 0.585,0.963 and 0.359,0.916 and 0.574,-0.146 and 0.22,-0.101 and 0.137,0.591 and 0.406,0.198 and 0.531,0.225 and -0.29,-0.803 and -0.391,-0.169 and -0.237,-0.214 and -0.0914,-0.18 and 0.162,-0.203 and 1.01,0.661 and 0.171
COCn1c2ccccc2c2nnc(C(C)=O)nc21,-0.137 and 0.312,-0.228 and -0.221,-0.42 and -0.408,-0.592 (inactive) and -0.85 (inactive),0.529 and 0.182,-0.0671 and 0.0307,0.574 and 0.979,0.383 and 0.277,0.808 and 0.152,0.12 and 0.483,-0.421 and 0.238,-0.366 and 0.141,0.486 and 0.305,-0.338 and -0.015,-0.462 and -0.409,-0.182 and -0.124,-0.282 and -0.0769,-0.294 and -0.158,0.184 and 0.0111,0.0727 and 0.378
CCC[C@@H]1C[C@@]1(CCC)[C@@H](NC(=O)c1ccc(-c2ccccc2)cc1)c1cccc(Cl)c1,1.21 and 0.366,1.34 and 0.898,1.09 and 1.13,-3.74 (inactive) and -1.69 (inactive),-0.592 and 0.143,-0.826 and -0.349,-0.346 and 0.0087,-0.46 and -0.339,-0.0916 and -0.455,1.53 and 0.896,-0.802 and 0.457,-2.13 and -2.05,-0.307 and -0.135,-1.57 and 0.535,-1.45 and 0.215,0.874 and 0.103,2.27 and -0.138,2.75 and 0.507,0.415 and 0.868,-0.899 and -0.0107
C=C[C@H](OC)[C@@H](O)c1ccc(O)c(F)c1,1.2 and -1.38,-0.48 and -0.349,0.7 and 0.65,-0.257 (inactive) and 0.0293 (inactive),-1.35 and -1.61,-2.09 and -1.69,-2.36 and -1.75,-1.89 and -1.94,-2 and -1.4,-1.87 and -1.2,-1.18 and -1.38,0.156 and -0.114,-2.27 and -2.63,-1.27 and -0.866,-0.625 and -0.713,-0.244 and -0.356,-0.262 and -0.282,-0.173 and -0.8,-0.753 and -1.81,-1.36 and -0.191
